Laboratory results as given in PubChem BioAssay (Tox21).
“And” between values parts separate entries of the source, which are not always exact repeats. Equal values may be shown once. Inconclusive results are not listed. Where a structure was tested more than once in an assay, its records may differ in their call. The source made the active and inactive calls. Unless noted, the call rests on the fitted dose curve; in most records, active means well fitted curve in the direction sought with a large enough effect in the repeat runs; inconclusive means weak or mixed curves; inactive means no such curve, though single readings can be large; an effect the other way counts as inactive or inconclusive.

Columns and labels:
[1] = qHTS assay to identify small molecule agonists of the estrogen receptor alpha (ER-alpha) signaling pathway in the presence of an antagonist - cell viability counter screen (AID 1259386);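 further: cells exposed to compounds for 22 h at 37 °C before the viability read; nearly all actives have a fitted effect of over 30% in size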; further: potency means the concentration at half of the fitted maximal effect; on activity change, negative = cytotoxicity: series mostly up to about 92 µM
How it was run: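 VM7Luc4E2 cells (endogenous full-length ER-alpha, 4×ERE-luciferase) were held 5 days in phenol red-free medium with 10% charcoal-stripped FBS, plated, then given 10.0nM ICI-182,780 and compounds at 15 concentrations for 22hr at 37C; viability read by CellTiter-Fluor fluorescence.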

[2] = biological target: Progesterone receptor (Homo sapiens) (UniProt P06401); experiment: qHTS assay to identify small molecule agonists of the progesterone receptor (PR) signaling pathway (AID 1346784; calls by dose curve; further: nearly all actives have a fitted effect of over 30% in size)
How it was run: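 PR-UAS-bla HEK 293T cells carrying a UAS-driven beta-lactamase reporter were seeded in medium with 2% charcoal-stripped FBS, preincubated 6 hr at 37C, then exposed to compounds in DMSO for 16 hr; agonism was read by LiveBLAzer B/G FRET fluorescence.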

[3] = biological target: Progesterone receptor (Homo sapiens) (UniProt P06401); experiment: qHTS assay to identify small molecule antagonists of the progesterone receptor (PR) signaling pathway (AID 1346795; active means well fitted inhibition curve with a large enough effect in the signal ratio in the repeat runs, not every such curve was filed as active; the % refers to the signal ratio)
How it was run: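 PR-UAS-bla HEK293T cells carrying a UAS-driven beta-lactamase reporter were plated in medium with 2% charcoal-stripped FBS and rested 6 hr at 37C. Compounds were added with 1 nM R5020 (final) for 16 hr, then FRET substrate loaded 2 hr at room temperature.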

[4] = qHTS assay to identify small molecule antagonists of the progesterone receptor (PR) signaling pathway - cell viability counter screen (AID 1346798); further: series mostly up to about 92 µM; nearly all actives have a fitted effect of over 50% in size
How it was run: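 PR-UAS-bla HEK293T cells in medium with 2% charcoal-stripped FBS were treated with compounds plus R5020 for 16 hr at 37C. Cell viability was then read by CellTiter-Glo luminescence after 30 min at room temperature in the same wells.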

[5] = qHTS assay to identify small molecule agonists of the progesterone receptor (PR) signaling pathway - cell viability counter screen (AID 1346799; calls by dose curve; further: nearly all actives have a fitted effect of over 45% in size)
How it was run: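 PR-UAS-bla HEK293T cells, 3,000 per well in medium with 2% charcoal-stripped FBS, were preincubated 6 hr at 37C, then exposed to compounds for 16 hr; viability was read as CellTiter-Glo luminescence after 30 min at room temperature.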

[6] = qHTS assay to identify small molecule antagonists of the TGF-beta/Smad signaling pathway - cell viability counter screen (AID 1346824); further: nearly all actives have a fitted effect of over 50% in size; further: potency means the concentration at half of the fitted maximal effect
How it was run: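 SBE-bla HEK 293T cells were plated overnight at 37 C, then given compounds in DMSO plus TGF-beta1 (added as 0.25 ng/mL solution) for 5 hr. After the bla read, CellTiter-Glo was added to the same wells and luminescence read after 30 min at room temperature.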

[7] = qHTS assay to identify small molecule agonists of the TGF-beta/Smad signaling pathway - cell viability counter screen (AID 1346829); further: nearly all actives have a fitted effect of over 45% in size; further: potency means the concentration at half of the fitted maximal effect; on activity change, negative = cytotoxicity: top concentration of the series differs between compounds
How it was run: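 Compound-treated SBE-bla HEK 293T cells (5 hr, 37 C) were assessed for viability with CellTiter-Glo in parallel with the reporter read.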

[8] = qHTS assay to identify small molecule agonists of the TGF-beta/Smad signaling pathway (AID 1346859; active means well fitted activation curve with a large enough effect in the signal ratio in the repeat runs, not every such curve was filed as active; the % refers to the signal ratio; further: series mostly up to about 77 µM)
How it was run: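 HEK 293T cells stably carrying a beta-lactamase reporter driven by the Smad binding element were seeded overnight, exposed to DMSO-dissolved compounds for 5 hr at 37 C, 5% CO2, then loaded with FRET substrate for 2 hr at room temperature.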

[9] = Human pregnane X receptor (PXR) small molecule agonists, qHTS cell viability counter screen (AID 1346977); further: nearly all actives have a fitted effect of over 50% in size; further: potency means the concentration at half of the fitted maximal effect
How it was run: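 PXR-Luc HepG2 cells in medium with 5% charcoal-stripped FBS were pre-incubated 5hr, then exposed to compounds for 24hr at 37C. Viability was read in the same wells by CellTiter-Fluor fluorescence, reagent added after 23hr with a 1hr incubation.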

[10] = Caspase-3/7 induction in HepG2 cells by small molecules, qHTS assay (AID 1346978); further: nearly all actives have a fitted effect of over 15% in size
How it was run: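 Wild-type HepG2 cells (2,000/well) were settled 5 h at 37 C, 5% CO2, then exposed to compounds in DMSO for 17 h. Caspase-3/7 activity was read by luminescence 30 min after adding Caspase-Glo 3/7 reagent at room temperature.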

[11] = Caspase-3/7 induction in CHO-K1 cells by small molecules, qHTS cell viability counter screen (AID 1346979); further: nearly all actives have a fitted effect of over 35% in size; further: potency means the concentration at half of the fitted maximal effect
How it was run: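 Wild-type CHO-K1 cells were seeded at 1,500 per well, rested 5hr at 37 C, then exposed to compounds in DMSO. After 16hr, CellTiter-Fluor reagent was added and fluorescence read 1hr later as the viability measure.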

[12] = Caspase-3/7 induction in CHO-K1 cells by small molecules, qHTS assay (AID 1346980); further: nearly all actives have a fitted effect of over 15% in size
How it was run: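 Wild-type cells were seeded at 1,500 per well and settled 5 hr at 37 C, 5% CO2, then exposed to DMSO-dissolved compounds for 17 hr. Caspase-Glo 3/7 reagent was added, and luminescence was read after 30min at room temperature.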

[13] = biological target: Nuclear receptor subfamily 1 group I member 2 (Homo sapiens) (UniProt O75469); experiment: Human pregnane X receptor (PXR) small molecule agonists, qHTS assay (AID 1346982); further: nearly all actives have a fitted effect of over 35% in size; further: potency means the concentration at half of the fitted maximal effect
How it was run: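 PXR-Luc HepG2 cells (CYP3A4 promoter-driven luciferase) were seeded in medium with 5% charcoal-stripped FBS, left 5 hr at 37 C, then exposed to compounds in DMSO for 24 hr. Luminescence was read after ONE-Glo addition.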

[14] = biological target: Cytochrome P450 2D6 (Homo sapiens) (UniProt P10635); experiment: Cytochrome P450 Family 2 Subfamily D Member 6 (CYP2D6) small molecule antagonists: luciferase reporter qHTS assay (AID 1671196); further: series mostly up to about 120 µM; nearly all actives have a fitted effect of over 50% in size
How it was run: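 CYP2D6 enzyme–substrate mix was held with compound for 10 min at room temperature, then NADPH regeneration solution was added and the reaction ran 1 h at room temperature. Luciferin product was detected by luminescence after 20 min with detection reagent.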

[15] = biological target: Thyrotropin-releasing hormone receptor (Homo sapiens) (UniProt P34981); experiment: qHTS assay to identify small molecule agonists of the thyrotropin-releasing hormone receptor (TRHR) signaling pathway (AID 1346891; calls by dose curve; further: series mostly up to about 58 µM)
How it was run: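 TRHR-expressing HEK293 cells were plated 18 h at 37 °C/5% CO2, loaded with calcium dye 2 h at 37 °C, then given compound in DMSO; fluorescence was read kinetically for 3 min at 1 s intervals.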

[16] = Caspase-3/7 induction in HepG2 cells by small molecules, qHTS cell viability counter screen (AID 1346981); further: series mostly up to about 92 µM; nearly all actives have a fitted effect of over 30% in size
How it was run: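 Wild-type HepG2 cells (2,000/well) were allowed to settle for 5 hr at 37 C, 5% CO2, then dosed with compounds in DMSO by pin transfer. After 16 hr at 37 C, CellTiter-Fluor was added and fluorescence read 1 hr later.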

[17] = biological target: Thyrotropin-releasing hormone receptor (Homo sapiens) (UniProt P34981); experiment: qHTS assay to identify small molecule antagonists of the thyrotropin-releasing hormone receptor (TRHR) signaling pathway (AID 1346877; active means well fitted inhibition curve with a large enough effect in the repeat runs, not every such curve was filed as active; further: series mostly up to about 51 µM)
How it was run: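 TRHR-expressing HEK293 cells were seeded, cultured 18 h at 37 °C, then loaded with calcium dye for 2 h. Compounds were pre-incubated 5 min at room temperature before 1 nM TRH (final) was added, and kinetic fluorescence was recorded for 3 min.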
On the % scale 0 is the no-effect control and ±100 the full control effect.

Chain of Nuclear receptor subfamily 1 group I member 2 (Homo sapiens) (O75469 whole entry, looked up): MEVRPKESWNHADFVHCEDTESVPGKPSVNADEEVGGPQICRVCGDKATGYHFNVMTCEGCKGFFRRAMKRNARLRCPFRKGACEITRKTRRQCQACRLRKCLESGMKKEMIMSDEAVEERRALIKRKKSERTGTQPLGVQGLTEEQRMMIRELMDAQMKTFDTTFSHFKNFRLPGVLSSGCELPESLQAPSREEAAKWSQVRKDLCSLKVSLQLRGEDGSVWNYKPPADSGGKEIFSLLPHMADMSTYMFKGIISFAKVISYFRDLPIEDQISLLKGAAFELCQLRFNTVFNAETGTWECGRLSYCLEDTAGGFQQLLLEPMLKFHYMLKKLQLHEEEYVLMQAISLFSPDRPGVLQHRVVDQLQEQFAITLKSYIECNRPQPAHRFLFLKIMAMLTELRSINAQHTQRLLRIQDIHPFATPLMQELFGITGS
Chain of Cytochrome P450 2D6 (Homo sapiens) (P10635 whole entry, looked up): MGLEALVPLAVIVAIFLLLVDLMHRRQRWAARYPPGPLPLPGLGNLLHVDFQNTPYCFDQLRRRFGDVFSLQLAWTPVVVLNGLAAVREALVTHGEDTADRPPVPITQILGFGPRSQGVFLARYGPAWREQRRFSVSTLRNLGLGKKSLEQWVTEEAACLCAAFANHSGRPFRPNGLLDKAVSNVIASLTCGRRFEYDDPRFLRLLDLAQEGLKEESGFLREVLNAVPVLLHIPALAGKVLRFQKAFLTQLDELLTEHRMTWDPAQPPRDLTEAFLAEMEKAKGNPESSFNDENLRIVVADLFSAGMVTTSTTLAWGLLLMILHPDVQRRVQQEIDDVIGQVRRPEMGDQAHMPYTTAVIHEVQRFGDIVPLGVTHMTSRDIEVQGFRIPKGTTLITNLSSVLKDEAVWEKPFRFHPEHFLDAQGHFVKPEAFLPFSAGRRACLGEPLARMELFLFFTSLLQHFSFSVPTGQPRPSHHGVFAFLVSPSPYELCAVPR
Chain of Progesterone receptor (Homo sapiens) (P06401 whole entry, looked up): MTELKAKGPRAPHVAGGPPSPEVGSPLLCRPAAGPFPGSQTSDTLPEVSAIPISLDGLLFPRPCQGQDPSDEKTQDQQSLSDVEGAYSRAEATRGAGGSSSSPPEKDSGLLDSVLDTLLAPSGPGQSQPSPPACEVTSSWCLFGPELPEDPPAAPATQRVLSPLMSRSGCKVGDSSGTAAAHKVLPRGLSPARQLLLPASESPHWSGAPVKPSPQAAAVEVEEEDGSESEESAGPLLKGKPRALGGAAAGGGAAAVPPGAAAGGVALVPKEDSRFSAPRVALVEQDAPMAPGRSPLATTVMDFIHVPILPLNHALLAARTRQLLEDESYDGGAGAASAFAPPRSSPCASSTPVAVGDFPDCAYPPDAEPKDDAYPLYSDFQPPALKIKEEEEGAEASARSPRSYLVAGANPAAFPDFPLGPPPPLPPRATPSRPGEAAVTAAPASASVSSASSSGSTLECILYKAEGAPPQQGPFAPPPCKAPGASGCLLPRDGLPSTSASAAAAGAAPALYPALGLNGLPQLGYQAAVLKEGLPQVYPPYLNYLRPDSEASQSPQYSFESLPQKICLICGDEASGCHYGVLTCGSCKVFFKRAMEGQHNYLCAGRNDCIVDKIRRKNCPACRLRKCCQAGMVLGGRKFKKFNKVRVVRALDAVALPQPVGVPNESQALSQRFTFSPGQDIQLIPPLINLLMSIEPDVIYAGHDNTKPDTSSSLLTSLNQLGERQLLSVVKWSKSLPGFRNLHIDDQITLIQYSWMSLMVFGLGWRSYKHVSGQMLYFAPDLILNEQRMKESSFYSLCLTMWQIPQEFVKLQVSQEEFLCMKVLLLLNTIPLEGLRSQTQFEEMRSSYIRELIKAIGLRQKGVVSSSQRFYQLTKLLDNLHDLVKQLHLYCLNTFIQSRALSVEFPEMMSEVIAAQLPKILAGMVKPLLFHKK
Chain of Thyrotropin-releasing hormone receptor (Homo sapiens) (P34981 whole entry, looked up): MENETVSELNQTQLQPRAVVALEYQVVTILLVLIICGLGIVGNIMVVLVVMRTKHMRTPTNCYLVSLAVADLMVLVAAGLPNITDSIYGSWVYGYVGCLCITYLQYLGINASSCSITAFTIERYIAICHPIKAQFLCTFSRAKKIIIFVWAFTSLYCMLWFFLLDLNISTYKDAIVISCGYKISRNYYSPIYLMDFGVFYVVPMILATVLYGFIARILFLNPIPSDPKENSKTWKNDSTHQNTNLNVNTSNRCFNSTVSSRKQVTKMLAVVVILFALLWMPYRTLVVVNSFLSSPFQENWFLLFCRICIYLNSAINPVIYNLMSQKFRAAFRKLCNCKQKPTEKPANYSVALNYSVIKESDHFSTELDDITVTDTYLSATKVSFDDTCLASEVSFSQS

CC1=CC(C)(C)Nc2ccccc21
inactive: Potency [1] | Potency [2] | Potency [3] | Potency [4] | Potency [5] | Potency [6] | Potency [7] | outcome [8] | Potency [9] | Potency [10] | Potency [11] | Potency [12] | Potency [14]
active: Potency [13] 8.41 µM

O=[Se](O)O
active: Potency [1] 38.6 µM | Potency [6] 2.46 µM | Potency [7] 2.19 µM | Potency [9] 24.4 µM | Potency [11] 54.5 µM
inactive: activity change, negative = cytotoxicity [1] 10.8% [at 19 µM] | Potency [2] | Potency [3] | Potency [4] | viability change, negative = cytotoxic [6] 0.606% [at 15.8 µM] | activity change, negative = cytotoxicity [7] 8.13% [at 15.8 µM] | activation [8] -0.714% [at 15.8 µM] | Potency [15] | activity change, negative = cytotoxicity [9] 6.76% [at 19 µM] | activity change, negative = cytotoxicity [11] 5.77% [at 19 µM] | Potency [12] | Potency [13]

CC(C)=CCO
inactive: Potency [1] | Potency [2] | Potency [3] | Potency [4] | Potency [5] | Potency [6] | Potency [7] | outcome [8] | Potency [11] | Potency [12] | Potency [16]
62.6 µM (active) and inactive: Potency [13]

Nc1cc([N+](=O)[O-])ccc1C(=O)O
inactive: Potency [1] | Potency [2] | Potency [3] | Potency [4] | Potency [5] | Potency [6] | Potency [7] | outcome [8] | Potency [9] | Potency [11] | Potency [12] | Potency [13] | Potency [14]

COC(=O)C(C)Oc1ccc(Oc2ncc(C(F)(F)F)cc2Cl)cc1 (stereo unspecified)
inactive: Potency [1] | Potency [2] | Potency [3] | Potency [4] | Potency [5] | Potency [6] | Potency [7] | outcome [8] | Potency [17] | Potency [15] | Potency [10] | Potency [11] | Potency [12] | Potency [16]
active: Potency [13] 61.9 µM and 61.1 µM

c1ccc2ncccc2c1
inactive: Potency [1] | Potency [2] | Potency [3] | Potency [4] | Potency [5] | Potency [6] | Potency [7] | outcome [8] | Potency [17] | Potency [9] | Potency [10] | Potency [11] | Potency [12] | Potency [13] | Potency [14]

O=C1CCc2ccccc2O1
inactive: Potency [1] | Potency [2] | Potency [3] | Potency [4] | Potency [5] | Potency [6] | Potency [7] | outcome [8] | Potency [17] | Potency [15] | Potency [10] | Potency [11] | Potency [12] | Potency [13]

CN1CCOCC1
inactive: Potency [1] | Potency [2] | Potency [3] | Potency [4] | Potency [6] | Potency [7] | outcome [8] | Potency [17] | Potency [10] | Potency [11] | Potency [12]
